Sm TGR block – inhibitors of Schistosoma mansoni thioredoxin glutathione reductase; Q962Y6; purified TGR, DTNB reduction, TNB absorbance 405 nm; Potency, µM (top dose mostly 114 µM), for inactives: top-dose activity change, negative = inhibition, usual class: inhibitors; actives 3% (n = 360,000); also: % is scaled to controls: 0 for no effect and ±100 for the full control effect; nearly all actives have a fitted effect of over 60% in size
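First, TGR (20 nM dispensed) and NADPH were mixed with compound. Second, a 15 min room-temperature incubation followed. Third, further NADPH and then DTNB were added to start the reaction. Finally, TNB absorbance was monitored kinetically.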
AmpC detergent – AmpC beta-lactamase inhibition with detergent present | P00811 | AmpC hydrolysis of nitrocefin, absorbance 480 nm, 0.01% Triton | Potency, µM (titrated, usually from 114 µM), inactives show top-dose activity change, negative = inhibition, hits mostly inhibitors | actives 0.041% (n = 370,000) | AID 485294;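 also: 0% = no-compound wells and -100% = no-enzyme wells; nearly all actives have a fitted effect of over 25% in size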
Target sequence (P00811 whole entry, looked up): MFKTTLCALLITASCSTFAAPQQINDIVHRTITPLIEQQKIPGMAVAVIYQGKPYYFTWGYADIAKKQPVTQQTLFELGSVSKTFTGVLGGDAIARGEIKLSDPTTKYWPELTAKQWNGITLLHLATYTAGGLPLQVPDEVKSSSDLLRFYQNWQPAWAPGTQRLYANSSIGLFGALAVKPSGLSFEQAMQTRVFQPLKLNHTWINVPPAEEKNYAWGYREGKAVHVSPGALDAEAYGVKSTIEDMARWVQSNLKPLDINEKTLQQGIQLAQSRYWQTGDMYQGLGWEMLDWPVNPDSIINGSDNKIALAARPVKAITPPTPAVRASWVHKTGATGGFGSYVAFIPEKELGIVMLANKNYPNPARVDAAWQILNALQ
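AmpC (5.3 nM in the dispensed reagent) in 20 mM phosphate pH 7.0 with 0.01% (detergent screen) or 0.0001% Triton X-100 was preincubated with compounds for 15 min at room temperature. Nitrocefin was then added from an 800 uM solution, and hydrolysis was followed at 480 nm.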
Pf growth 96h – P. falciparum growth inhibition at 96 hours | actives 6.9% (n = 320,000) | P. falciparum luciferase reporter growth, 96 h | Potency, µM (top dose mostly 28.7 µM), for inactives: top-dose activity change, negative = inhibition, actives largely listed as inhibitors; also: % is scaled to controls: 0 for no effect and ±100 for the full control effect
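Erythrocytes infected with luciferase-expressing P. falciparum were dispensed at 2% hematocrit and 0.05% parasitemia (final), then incubated with compounds 96 hours at 37 C in 5% CO2. Luminescence after detection reagent addition reported growth.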
SARS PLP yeast – SARS-CoV PLP inhibition in yeast | S. cerevisiae expressing SARS-CoV PLpro, growth rescue | Potency, µM (doses to about 32.9 µM), for inactives: top-dose activity, positive = growth rescue, hits mostly activators | actives 0.19% (n = 330,000); calls by dose curve; also: 0% is about no effect; nearly all actives have a fitted effect of over 55% in size
Pf growth 48h – inhibits P. falciparum growth in the first generation, 48 h | P. falciparum luciferase growth in erythrocytes, 48 h | AID 504832 | actives 5.9% (n = 310,000) | Potency, µM (series often up to 28.7 µM), for inactives: at the top dose activity change, negative = inhibition, usual class: inhibitors; also: % is scaled to controls: 0 for no effect and ±100 for the full control effect
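Erythrocytes infected with P. falciparum carrying an integrated firefly luciferase reporter (2% hematocrit, 0.1% parasitemia final) were exposed to compounds in RPMI 1640 with 0.5% Albumax at 37 C, 5% CO2. Growth inhibition was scored as reduced luminescence.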
AmpC inh no detg – AmpC beta-lactamase inhibition without detergent; P00811; AmpC nitrocefin hydrolysis, absorbance 480 nm, 0.0001% Triton; Potency, µM (top dose mostly 57.1 µM), for the others: top-dose activity change, negative = inhibition, actives largely listed as inhibitors; actives 0.52% (n = 330,000); AID 485341;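 also: plate controls were no compound for no effect and no enzyme for full effect; nearly all actives have a fitted effect of over 20% in size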
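20 mM phosphate pH 7.0 + 0.01% (detergent screen) or 0.0001% Triton X-100; 5.3 nM AmpC reagent; cpd preinc 15 min RT; nitrocefin (800 uM stock) to start; A480 q20 s × 4 min; Activity was normalised to no-enzyme and no-compound control wells.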
* = called active by the depositor; ? = inconclusive; . = not tested or not shown; [ ] = dose if it differs, or a comment. An excerpt weighted towards active compounds, which were near 12% of everything screened. Unless noted, calls follow the shape of the dose curve; as a rule, active = well fitted curve in the direction sought with a large enough effect; inconclusive = small, poorly fitted or top-dose-only effect, or another doubt; inactive = no such curve, though single readings can be large; an effect the other way counts as inactive or inconclusive. Potency is read from the fitted curve at half-maximal effect.

SMILES	Sm TGR block	AmpC detergent	Pf growth 96h	SARS PLP yeast	Pf growth 48h	AmpC inh no detg
CCOc1ccc(C(C(=O)NCC2CCCO2)N(C(=O)c2snc(C(N)=O)c2N)c2ccc(F)cc2)cc1 (stereo not drawn)	2%	1%	21%	2%	?	155%
Fc1ccc(Oc2cnc3ccccc3n2)cc1	15%	-7%	-13%	-1%	22%	-11%
S=C(NCCc1ccccn1)Nc1cc(Cl)cc(Cl)c1	8%	-3%	13µM*	0%	?	-35%
Cc1ccc(S(=O)(=O)C(CNS(=O)(=O)c2ccc(F)c(C)c2)c2cccs2)cc1 (stereo not drawn)	0.63µM*	0%	.	.	.	.
O=C(NCc1nnc(SCc2ccc(C(F)(F)F)cc2)n1-c1ccccc1)C12CC3CC(CC(C3)C1)C2	-3%	2%	1.7µM*	-15%	?	133%
C=CCNc1ncnc2c1[nH]c1ccccc12	4%	-3%	?	-2%	13µM*	-25%
CCN(CC)S(=O)(=O)c1cc(NC(=O)C(C)N2CCN(c3ccccn3)CC2)ccc1C (stereo not drawn)	-8%	-4%	3.7µM*	-5%	12µM*	128%
COc1ccc(-c2cnc(C)o2)cc1S(=O)(=O)Nc1ccc(C)c(F)c1	-4%	?	.	.	.	.
Cc1cc(O)ccc1Cl	.	.	-2%	.	2%	.
CC[C@H]1CN2CCc3cc(OC)c(OC)cc3C2C[C@@H]1C[C@H]1NCCc2cc(OC)c(OC)cc21 (stereo partly drawn)	-5%	.	0.046µM*	.	0.052µM*	.
CCN1C(=O)/C(=C/c2nc3ccccc3c(=O)n2-c2ccc(C)cc2)c2ccccc21	4%	-12%	?	4%	?	-10%
COc1ccc(Cl)cc1NC(=O)CN(C)C1CCCCC1	3%	-6%	?	3%	?	-20%
CS(=O)(=O)Nc1ccc(C2=NN(C(=O)c3ccco3)C(c3ccco3)C2)cc1 (stereo not drawn)	?	-4%	?	-7%	?	-8%
O=C(O)c1ccc(N/N=C/C(Br)=C/c2ccccc2)cc1	1.1µM*	-3%	274%	-3%	129%	-57%
O=C(c1nc2ccc(Cl)cn2c1CN1CCC(CO)CC1)N1CCc2ccccc2C1	7%	-8%	?	1%	19%	-9%
Cc1ccc(N2CC(NC(=O)C(=O)c3c[nH]c4ccccc34)CC2=O)cc1 (stereo not drawn)	2%	1%	.	.	.	.
Cc1nc(Nc2nc(CSc3ccc(Cl)cc3)cc(=O)[nH]2)nc2ccccc12	9%	4%	?	-16%	0%	-15%
O=C(CNC(=O)/C(=C/c1ccccc1)NC(=O)c1ccc(Br)cc1)OCc1ccccc1	-12%	-2%	-29%	8%	20%	3.5µM*
COc1ccccc1N1CCN(C(=O)c2oc3ccccc3c2N)CC1	-2%	6%	.	.	.	.
Cc1ccc(NC(=O)c2ccc3c(c2)NC(=O)c2ccccc2S3)cc1	3%	7%	.	.	.	.
COc1ccccc1N1CCN(CC(O)COCCOc2ccc(Br)cc2)CC1 (stereo not drawn)	-1%	-9%	13µM*	-20%	-9%	205%
COc1cc(C(=O)Nc2ccc(-c3cc(C(F)(F)F)nn3-c3ccccc3)cc2)cc(OC)c1OC	-3%	3%	.	.	.	.
Cc1ccc(-c2c(C)n([O-])c3c([n+]2=O)CCCCC3)o1	1%	-17%	100%	13%	42%	-9%
Cc1[nH]c2ccccc2c1C1(O)C(=O)N(Cc2ccc3c(c2)OCO3)c2ccccc21 (stereo not drawn)	0%	-11%	13µM*	-38%	-21%	-4%
COc1ccccc1CNS(=O)(=O)c1ccc(-n2cnnn2)c(OC)c1	-1%	-6%	9.3µM*	1%	6%	4%
SMILES	Sm TGR block	AmpC detergent	Pf growth 96h	SARS PLP yeast	Pf growth 48h	AmpC inh no detg
Cc1onc(-c2ccccc2)c1C(=O)NC(=S)NNC(=O)c1cccnc1	-1%	-6%	?	5%	22%	-18%
C=C1CCN(C(Cc2ccccc2)C(=O)OC)S(=O)(=O)c2ccc(F)cc21 (stereo not drawn)	22µM*	3%	?	-2%	-14%	-12%
O=C(NCc1ccc(F)cc1)C1CCN(S(=O)(=O)c2ccc(Cl)cc2)CC1	4%	?	-23%	1%	3.7µM*	11%
CN(C)c1ccc(CN(CC2CCCO2)C(=O)COc2ccccc2Cl)cc1 (stereo not drawn)	0%	0%	.	.	.	.
CCOC(=O)CSc1nc2sc(C)c(C)c2c(=O)n1C	-7%	2%	-11%	0%	-13%	-9%
Cc1ccc2nc(SCC(=O)Nc3cccc(F)c3)nc(=O)n2c1	5%	0%	34%	2%	12%	-18%
CCCS(=O)(=O)N1CCN(Cc2ccc3c(c2)c2ccccc2n3CC)CC1	-8%	?	35%	-16%	9.3µM*	208%
CN(Cc1ccccc1)C(=O)CCSc1nc(-c2ccc3c(c2)OCO3)cc(C(F)(F)F)n1	0%	?	-2%	-13%	9.3µM*	-24%
NC1=NC[C@H](CC2CCCCC2)N1CCc1cc(C(F)(F)F)cc(C(F)(F)F)c1	8%	2%	2.3µM*	-7%	2.9µM*	66%
Cc1ccc(-c2c(C(=O)N/N=C/c3cccc(Cl)c3)nnn2-c2nonc2N)cc1	9%	-10%	?	8%	0.052µM*	-59%
CC(C)CN(C)Cc1c(C(=O)N2CCc3ccccc3C2)nc2ccc(Cl)cn12	-4%	-10%	?	0%	7.4µM*	67%
COCCCNC(=O)c1sc2nc3n(c(=O)c2c1C)CCC3	11µM*	25%	.	.	.	.
COc1ccc(/C=C2/C(=O)NC(=O)N(C3CCCCC3)C2=O)cc1CSc1ccccn1	35µM*	?	0%	0%	-6%	-28%
C=CCc1ccc(OCC(O)CN2CCC(Cc3ccccc3)CC2)c(OC)c1 (stereo not drawn)	50µM*	-8%	?	-5%	?	51%
COc1ccc([C@H]2[C@H](C(=O)C(C)(C)C)N3N=Cc4ccccc4C3[C@]23N=C(c2ccccc2)OC3=O)cc1OC (stereo partly drawn)	0%	?	?	-3%	?	19%
Cc1cc(C)c(/C([O-])=C(/C(=S)Nc2ccc(SC(F)F)cc2)[n+]2ccccc2)cc1C	-12%	-11%	?	1%	12µM*	-21%
Nc1cc(OC(=O)c2ccco2)nn1S(=O)(=O)c1ccc(F)cc1	32µM*	2%	.	-12%	20%	-25%
c1ccc(C(c2ccccc2)N2CCN(C(c3ccccn3)c3nnnn3C3CCCC3)CC2)cc1 (stereo not drawn)	0%	5%	4.7µM*	0%	-12%	-1%
Cc1onc(-c2ccccc2)c1C(=O)OCC(=O)N(CC(C)C)c1c(N)n(Cc2ccccc2)c(=O)[nH]c1=O	-5%	?	?	-22%	13µM*	-11%
COc1ccccc1N1C(=O)C(Cl)=C(Nc2ccccc2O)C1=O	8.9µM*	4%	32%	-8%	8%	-50%
O=C(NCCc1ccccc1)c1ccc2c(c1)N(Cc1ccccc1)C(=O)CS2=O (stereo not drawn)	7%	?	-1%	-2%	?	5µM*
COC(=O)c1ccc(C)cc1	.	.	.	8%	.	-14%
